# Measured values as given in PubChem BioAssay (NCATS).
# Records with an inconclusive call do not appear. The source made the active and inactive calls. Unless noted, the call rests on the fitted dose curve; in most records, active means well fitted curve in the direction sought with a large enough effect; inconclusive means small, poorly fitted or top-dose-only effect, or another doubt; inactive means no such curve, though single readings can be large; an effect the other way counts as inactive or inconclusive.
# How the values were obtained:
# [1] = target: Lysosomal acid glucosylceramidase (Homo sapiens) (UniProt P04062); assay: Glucocerebrosidase-p2 (AID 348; in the data active means potency below about 10 µM; further: potency means the concentration at half of the fitted maximal effect); details: purified GBA, blue fluorogenic substrate, 40 min
# Chain of Lysosomal acid glucosylceramidase (Homo sapiens) (P04062 whole entry, looked up): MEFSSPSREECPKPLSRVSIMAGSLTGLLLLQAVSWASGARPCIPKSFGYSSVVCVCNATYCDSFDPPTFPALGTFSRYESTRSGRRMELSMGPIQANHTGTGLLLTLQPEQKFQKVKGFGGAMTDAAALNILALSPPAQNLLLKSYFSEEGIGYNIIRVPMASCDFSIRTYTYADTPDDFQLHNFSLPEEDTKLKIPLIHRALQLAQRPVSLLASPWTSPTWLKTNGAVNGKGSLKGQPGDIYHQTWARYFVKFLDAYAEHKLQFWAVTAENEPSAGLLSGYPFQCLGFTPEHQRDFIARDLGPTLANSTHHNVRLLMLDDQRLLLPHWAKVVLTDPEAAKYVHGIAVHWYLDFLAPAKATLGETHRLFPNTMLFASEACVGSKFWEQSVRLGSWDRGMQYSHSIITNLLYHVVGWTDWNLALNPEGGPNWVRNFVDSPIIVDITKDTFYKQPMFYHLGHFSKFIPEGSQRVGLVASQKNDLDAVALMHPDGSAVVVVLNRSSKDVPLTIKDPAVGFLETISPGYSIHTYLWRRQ
# Procedure, shortened: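 Compounds titrated from 0.6 nM upwards against 0.2 nM enzyme in pH 5.9 citric acid/KH2PO4, taurocholate, tween-20; blue fluorogenic substrate 80 uM, 40 min room temperature, stopped and read Ex 365/Em 440 for AC50.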
# [2] = AP1 Signaling Pathway (AID 357; active means well fitted curve in either direction with a large enough effect, not every such curve was filed as active;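 further: ME-180 reporter cells stimulated with EGF at its EC50 level; on the % scale 0 is the no-effect control and ±100 the full control effect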); details: ME-180 AP-1-bla reporter, EGF-induced, beta-lactamase ratio, 5 h; at 7.69 µM (top of the series) unless noted
# Procedure, shortened: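 In this screen, ME-180 cells in Opti-MEM with 0.5% dialyzed FBS received EC50 EGF and compound titrations for 5 h. AP-1 reporter beta-lactamase was detected via CCF4 ratio, giving AC50 for positive and negative modulators.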
# [3] = target: Cytochrome P450 1A2 (Homo sapiens) (UniProt P05177); assay: p450-cyp1a2 (AID 410; calls by dose curve; further: potency means the concentration at half of the fitted maximal effect); details: recombinant CYP1A2, luciferin-ME demethylation, luminescence; series mostly up to 57 µM
# Chain of Cytochrome P450 1A2 (Homo sapiens) (P05177 whole entry, looked up): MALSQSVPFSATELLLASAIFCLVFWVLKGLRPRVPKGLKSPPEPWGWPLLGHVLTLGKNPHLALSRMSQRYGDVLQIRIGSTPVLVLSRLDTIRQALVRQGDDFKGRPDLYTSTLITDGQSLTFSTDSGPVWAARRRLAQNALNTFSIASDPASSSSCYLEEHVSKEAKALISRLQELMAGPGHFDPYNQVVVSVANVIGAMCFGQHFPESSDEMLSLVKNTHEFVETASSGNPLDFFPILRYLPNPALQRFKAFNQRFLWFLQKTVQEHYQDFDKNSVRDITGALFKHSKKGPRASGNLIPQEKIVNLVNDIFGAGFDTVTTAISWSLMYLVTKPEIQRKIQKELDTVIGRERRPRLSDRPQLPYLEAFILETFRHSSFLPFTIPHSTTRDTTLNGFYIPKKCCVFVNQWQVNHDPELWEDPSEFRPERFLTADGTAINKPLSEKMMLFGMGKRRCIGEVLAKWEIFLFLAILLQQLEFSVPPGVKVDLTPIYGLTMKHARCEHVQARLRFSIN
# Procedure, shortened: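 20nM CYP1A2 with 100uM Luciferin-ME (at Km) in 100mM KPO4; compound preincubated 10 min, NADPH regeneration added, 60 min at room temperature. Luciferin quantified by luminescence after detection reagent; normalized to 57 uM furafylline.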
# [4] = NFAT Signaling Pathway (AID 444; active means well fitted curve in either direction with a large enough effect, not every such curve was filed as active;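 further: carbachol stimulus at about its EC50 of 1 µM final; on the % scale 0 is the no-effect control and ±100 the full control effect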); details: Jurkat NFAT-bla M1, carbachol, beta-lactamase ratio, 5 h; at 7.69 µM (top of the series) unless noted
# Procedure, shortened: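 Jurkat cells carrying an NFAT-driven β-lactamase reporter and co-transfected muscarinic M1 receptor were treated with compound plus carbachol (1 uM final, an EC50 level) for 5 h at 37 °C. CCF4 loading followed for 1 h at RT; 460/530 nm ratio gave %activity.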
# [5] = Stat Signaling Pathway (AID 446; active means well fitted curve in either direction with a large enough effect, not every such curve was filed as active;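 further: ME-180 cervical cancer cells given 40 pM IL-6 alongside compound; SIE-controlled beta-lactamase reporter measured as 460/530 nm FRET emission ratio; on the % scale 0 is the no-effect control and ±100 the full control effect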); details: ME-180 SIE beta-lactamase reporter, IL-6 stimulated, 5 h; at 7.69 µM (top of the series) unless noted
# Procedure, shortened: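 Screening format detects activators and inhibitors alike: ME-180 SIE-bla cells stimulated at 40 pM IL-6 for 5 hrs with compound, then dual-emission beta-lactamase read at 405 nm excitation.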
# [6] = target: Glucocorticoid receptor (Homo sapiens) (UniProt P04150); assay: GR-GFP Redistribution (AID 450;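 active means compounds whose dose series gives a full or clear partial fitted curve of increased nuclear translocation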; further: potency means the concentration at half of the fitted maximal effect); details: U2OS GR-GFP nuclear translocation, laser cytometry, 2 h
# Chain of Glucocorticoid receptor (Homo sapiens) (P04150 whole entry, looked up, the tested form may be a part): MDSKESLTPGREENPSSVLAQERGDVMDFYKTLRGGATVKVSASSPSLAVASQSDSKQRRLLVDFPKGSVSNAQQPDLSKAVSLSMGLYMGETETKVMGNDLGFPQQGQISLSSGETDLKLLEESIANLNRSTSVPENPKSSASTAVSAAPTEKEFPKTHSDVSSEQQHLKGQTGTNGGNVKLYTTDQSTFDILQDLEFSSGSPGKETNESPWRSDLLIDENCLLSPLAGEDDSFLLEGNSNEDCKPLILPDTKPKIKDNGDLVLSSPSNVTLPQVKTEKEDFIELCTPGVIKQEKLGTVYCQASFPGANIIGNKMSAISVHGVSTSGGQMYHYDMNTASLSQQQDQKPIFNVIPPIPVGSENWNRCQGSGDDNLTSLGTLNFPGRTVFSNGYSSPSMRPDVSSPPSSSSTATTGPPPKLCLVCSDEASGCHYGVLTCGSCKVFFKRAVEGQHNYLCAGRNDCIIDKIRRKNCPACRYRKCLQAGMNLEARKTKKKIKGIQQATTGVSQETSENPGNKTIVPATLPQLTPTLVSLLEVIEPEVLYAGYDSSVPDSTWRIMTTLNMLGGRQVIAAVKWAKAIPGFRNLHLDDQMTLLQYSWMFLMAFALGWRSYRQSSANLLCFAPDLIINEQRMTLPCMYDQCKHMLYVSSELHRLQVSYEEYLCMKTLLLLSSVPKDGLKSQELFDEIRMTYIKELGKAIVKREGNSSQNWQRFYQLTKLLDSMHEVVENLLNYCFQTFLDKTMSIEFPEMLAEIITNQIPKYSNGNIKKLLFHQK
# [7] = target: Glucocorticoid receptor (Homo sapiens) (UniProt P04150); assay: GR-EFC Redistribution (AID 451; calls by dose curve; further: potency means the concentration at half of the fitted maximal effect); details: CHO-K1 GR-EFC translocation, beta-gal luminescence, 2 h
# Procedure, shortened: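 CHO-K1 cells stably expressing nuclear-localized β-gal enzyme acceptor and GR fused C-terminally to the enzyme donor fragment; ligand-driven nuclear translocation restores β-gal by complementation. Compounds titrated up to 46 uM final, 2 h at 37 °C; luminescence read.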
# [8] = target: Mitogen-activated protein kinase 10 (Mus musculus) (UniProt Q61831); assay: JNK3 AlphaScreen Assay (AID 530; active means well fitted curve in either direction with a large enough effect, not every such curve was filed as active;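 further: kinase came from lysate of stimulated human HepG2 cells; signal reports phosphorylation of biotinylated GST-cJun 1-79 at Ser73 with 10 µM ATP; on the % scale 0 is the no-effect control and ±100 the full control effect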); details: JNK3 lysate, c-Jun phosphorylation; series mostly up to 57.1 µM
# Procedure, shortened: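 Inhibitors reduce antibody binding to phosphorylated biotin-cJun, lowering AlphaScreen luminescence. Lysates from HepG2 cells pre-activated by IL-1beta plus TNF-alpha supplied JNK3; compounds were titrated.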
# [9] = target: 3',5'-cyclic-AMP phosphodiesterase 4B (Homo sapiens) (UniProt Q07343); assay: qHTS Assay for Inhibitors of PDE-IV (AID 607; active means well fitted activation curve with a large enough effect in the main read-out, with a control signal flat, not every such curve was filed as active; further: % of control where 0% means no effect); details: HEK293 ACTOne CNG channel cells, membrane potential fluorescence; series mostly up to 22.9 µM
# Chain of 3',5'-cyclic-AMP phosphodiesterase 4B (Homo sapiens) (Q07343 whole entry, looked up): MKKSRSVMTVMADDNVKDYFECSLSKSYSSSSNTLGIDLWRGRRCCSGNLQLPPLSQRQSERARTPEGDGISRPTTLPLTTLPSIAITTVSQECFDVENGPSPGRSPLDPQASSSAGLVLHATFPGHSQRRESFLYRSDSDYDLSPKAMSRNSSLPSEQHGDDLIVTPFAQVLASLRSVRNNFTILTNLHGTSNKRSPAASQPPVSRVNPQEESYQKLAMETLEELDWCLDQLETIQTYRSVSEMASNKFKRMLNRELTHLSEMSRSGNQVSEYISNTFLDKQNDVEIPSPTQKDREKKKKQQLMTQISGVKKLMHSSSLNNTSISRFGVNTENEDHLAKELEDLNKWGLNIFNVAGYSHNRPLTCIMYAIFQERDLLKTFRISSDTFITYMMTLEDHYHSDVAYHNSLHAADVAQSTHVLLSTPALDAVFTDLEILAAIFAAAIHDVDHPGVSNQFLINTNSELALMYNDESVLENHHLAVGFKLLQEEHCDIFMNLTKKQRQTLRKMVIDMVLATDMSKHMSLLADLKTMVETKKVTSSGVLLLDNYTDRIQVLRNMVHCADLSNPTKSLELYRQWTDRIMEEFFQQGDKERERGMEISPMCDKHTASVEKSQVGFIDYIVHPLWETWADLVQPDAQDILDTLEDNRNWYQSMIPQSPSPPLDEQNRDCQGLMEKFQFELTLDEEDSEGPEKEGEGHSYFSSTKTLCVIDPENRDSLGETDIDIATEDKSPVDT
# Procedure, shortened: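 The readout is membrane depolarisation from a cAMP-sensing CNG channel, detected with a potential dye at ex 535/em 590. Cells were HEK293-derived (endogenous PDE-IV) at 1000 cells/well, titrated up to 22.9 uM final.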
# [10] = target: Cytochrome P450 3A4 (Homo sapiens) (UniProt P08684); assay: qHTS Assay for Activators of Cytochrome P450 3A4 (AID 885); details: recombinant CYP3A4, Luciferin-PPXE luminescence, 60 min; series mostly up to 57.1 µM; further: nearly all actives have a fitted effect of over 65% in size
# Chain of Cytochrome P450 3A4 (Homo sapiens) (P08684 whole entry, looked up): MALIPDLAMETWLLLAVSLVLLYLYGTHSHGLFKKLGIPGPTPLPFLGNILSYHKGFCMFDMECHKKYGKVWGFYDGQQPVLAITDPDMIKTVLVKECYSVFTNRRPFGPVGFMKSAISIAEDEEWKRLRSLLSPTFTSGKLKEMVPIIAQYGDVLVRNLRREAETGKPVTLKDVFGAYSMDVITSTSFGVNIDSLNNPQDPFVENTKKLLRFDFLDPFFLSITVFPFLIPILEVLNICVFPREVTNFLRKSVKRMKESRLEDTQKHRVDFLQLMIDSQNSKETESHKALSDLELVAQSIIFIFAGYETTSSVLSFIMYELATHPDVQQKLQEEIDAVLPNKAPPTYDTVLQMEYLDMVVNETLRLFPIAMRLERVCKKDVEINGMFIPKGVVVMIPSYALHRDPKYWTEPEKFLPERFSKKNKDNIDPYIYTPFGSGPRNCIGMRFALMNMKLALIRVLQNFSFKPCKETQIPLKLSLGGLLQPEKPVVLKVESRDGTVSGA
# Procedure, shortened: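 Steps: enzyme/substrate mix dispensed; compound added, 10 min RT; NADPH regeneration solution added, 60 min RT; luciferin detection buffer stops reaction; 20 min later luminescence measured.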
# [11] = qHTS Assay for Lipid Storage Modulators (AID 1519; calls by dose curve); details: Drosophila S3 cells, BODIPY lipid droplet/cell ratio, laser cytometry, cells loaded with oleic acid; for activity change, negative = inhibition: at 57.5 µM (top of the series)
# Procedure, shortened: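 Cells seeded at 5,000 per well were treated with compounds over a concentration series and loaded with oleic acid (400 uM, as added). Lipid droplet fluorescence (488 nm excitation, 500-530 nm channel) was read by laser-scanning cytometry and normalized to 20 uM Triacsin C.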
# [12] = target: Dual specificity protein kinase CLK4 (Homo sapiens) (UniProt Q9HAZ1); assay: qHTS Assay for Inhibitors of CDC-like Kinase 4 (Kinase-Glo Assay) (AID 1770); details: recombinant Clk4, Kinase-Glo ATP depletion luminescence; series mostly up to 66.7 µM; further: on the % scale 0 is the no-effect control and ±100 the full control effect; nearly all actives have a fitted effect of over 65% in size
# Chain of Dual specificity protein kinase CLK4 (Homo sapiens) (Q9HAZ1 whole entry, looked up): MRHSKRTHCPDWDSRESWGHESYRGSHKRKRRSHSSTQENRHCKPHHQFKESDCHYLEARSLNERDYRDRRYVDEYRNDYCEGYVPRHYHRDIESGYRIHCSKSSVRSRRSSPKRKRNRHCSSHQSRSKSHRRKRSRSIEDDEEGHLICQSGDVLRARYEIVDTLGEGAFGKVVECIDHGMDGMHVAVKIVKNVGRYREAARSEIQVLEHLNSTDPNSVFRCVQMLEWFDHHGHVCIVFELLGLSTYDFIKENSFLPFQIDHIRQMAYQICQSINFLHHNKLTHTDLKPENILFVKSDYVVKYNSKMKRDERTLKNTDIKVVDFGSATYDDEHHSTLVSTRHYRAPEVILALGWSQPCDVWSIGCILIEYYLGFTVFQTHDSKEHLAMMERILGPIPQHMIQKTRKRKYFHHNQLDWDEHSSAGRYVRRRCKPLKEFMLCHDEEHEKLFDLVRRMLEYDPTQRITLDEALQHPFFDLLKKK
# Procedure, shortened: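 25 nM Clk4 with 100 uM RS repeat peptide and 1 uM ATP (final) in Tris pH7.5, 10 mM MgCl2, 4.5 h at room temperature. Remaining ATP measured by Kinase-Glo luciferase luminescence.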
# [13] = target: Dual specificity protein kinase CLK4 (Homo sapiens) (UniProt Q9HAZ1); assay: qHTS Assay for Inhibitors of CDC-like Kinase 4 (ADP-Glo Assay) (AID 1771); details: recombinant CLK4, ADP-Glo luminescence; series mostly up to 80 µM; further: on the % scale 0 is the no-effect control and ±100 the full control effect; nearly all actives have a fitted effect of over 70% in size
# Procedure, shortened: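 25 nM Clk4 with 100 uM RS repeat peptide and 1 uM ATP (final) in buffer with 2 mM MgCl2, 0.5 mM EGTA, 2.5 mM DTT, 0.01% Triton X-100; 1 h at room temperature; ADP-Glo luminescence for ADP formed.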
# [14] = target: Dual specificity protein kinase CLK4 (Homo sapiens) (UniProt Q9HAZ1); assay: qHTS Assay for Inhibitors of CDC-like Kinase 4 (ADP-FP Assay) (AID 1795); details: Transcreener ADP fluorescence polarization; series mostly up to 50 µM;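 further: recombinant human CLK4 phosphorylating RS repeat peptide at 1 µM ATP; on the % scale 0 is the no-effect control and ±100 the full control effect; nearly all actives have a fitted effect of over 60% in size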
# Procedure, shortened: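 Recombinant Clk4 (6.25 nM) phosphorylated 100 uM RS repeat peptide with 1 uM ATP in 25 mM Tris pH 7.5, 10 mM MgCl2, 0.5 mM EGTA, 2.5 mM DTT, 0.01% Triton X-100 for 1 h. ADP was detected by Transcreener ADP2 competitive fluorescence polarization after 30 min at room temperature.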
# [15] = target: Ubiquitin carboxyl-terminal hydrolase 1 (Homo sapiens) (UniProt O94782); assay: Inhibitors of USP1/UAF1: Pilot qHTS (AID 504865); details: purified USP1/UAF1, Ub-rhodamine cleavage fluorescence; series mostly up to 54.9 µM;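 further: rhodamine fluorescence freed from ubiquitin-rhodamine substrate followed over time; top concentration of the series differs between compounds; on the % scale 0 is the no-effect control and ±100 the full control effect; nearly all actives have a fitted effect of over 35% in size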
# Chain of Ubiquitin carboxyl-terminal hydrolase 1 (Homo sapiens) (O94782 whole entry, looked up): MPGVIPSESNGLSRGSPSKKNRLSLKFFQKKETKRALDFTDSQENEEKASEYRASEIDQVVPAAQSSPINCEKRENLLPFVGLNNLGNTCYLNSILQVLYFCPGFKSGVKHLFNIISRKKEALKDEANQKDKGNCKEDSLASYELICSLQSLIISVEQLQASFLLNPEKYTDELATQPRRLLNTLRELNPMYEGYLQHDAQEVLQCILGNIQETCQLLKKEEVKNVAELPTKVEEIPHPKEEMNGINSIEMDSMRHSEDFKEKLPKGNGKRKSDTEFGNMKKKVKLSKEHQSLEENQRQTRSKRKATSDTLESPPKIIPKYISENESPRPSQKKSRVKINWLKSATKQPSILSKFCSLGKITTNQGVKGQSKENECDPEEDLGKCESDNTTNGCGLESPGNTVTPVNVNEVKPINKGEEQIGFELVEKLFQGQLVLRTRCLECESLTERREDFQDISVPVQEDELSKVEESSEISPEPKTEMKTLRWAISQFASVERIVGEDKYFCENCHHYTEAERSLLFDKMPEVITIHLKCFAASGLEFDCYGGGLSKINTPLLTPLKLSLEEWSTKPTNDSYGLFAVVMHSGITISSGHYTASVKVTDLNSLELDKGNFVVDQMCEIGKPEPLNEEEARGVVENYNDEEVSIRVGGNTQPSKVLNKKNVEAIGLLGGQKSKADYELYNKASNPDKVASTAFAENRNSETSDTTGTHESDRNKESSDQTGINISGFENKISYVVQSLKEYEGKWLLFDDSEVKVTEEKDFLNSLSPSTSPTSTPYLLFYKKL
# Procedure, shortened: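 USP1/UAF1 complex at 1 nM preincubated 15 min at room temperature with compound, then Ub-Rho substrate added at 150 nM final. Fluorescence (480/540 nm) read kinetically in 50 mM HEPES pH 7.8, 0.5 mM EDTA, 1 mM TCEP, 0.1 mg/ml BSA, 0.01% Tween-20.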
# [16] = target: Cytochrome P450 3A4 (Homo sapiens) (UniProt P08684); assay: qHTS Assay for Inhibitors and Substrates of Cytochrome P450 3A4 (AID 884); details: recombinant CYP3A4, Luciferin-PPXE luminescence; series mostly up to 57.1 µM; further: nearly all actives have a fitted effect of over 50% in size; further: potency means the concentration at half of the fitted maximal effect
# Procedure, shortened: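 20 nM human CYP3A4 with 25 uM Luciferin-PPXE (at KM) in 200 mM KPO4, preincubated 10 min with compound; NADPH regeneration started a 60 min RT reaction. Luciferin detected by luminescence, normalized to 57 uM ketoconazole as full inhibition.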
# [17] = Confirmation and Secondary Assay for Modulators of Hemoglobin Beta Chain Splicing at IVS2 705 locus (AID 930); details: HeLa EGFP-705 splicing reporter, GFP fluorescence, 48 h; series mostly up to 38.3 µM;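 further: HeLa cells stably expressing the EGFP-705 splicing reporter; GFP fluorescence per well restored by corrected splicing of the IVS2-705 intron in EGFP; % of control where 0% means no effect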
# Procedure, shortened: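 HeLa cells stably carrying EGFP interrupted by mutant beta-globin intron 2 (IVS2-705) treated 2 days at 37C with compound; 500 nM antisense PNA as control. Correct splicing read as total peak GFP intensity per well by laser-scanning cytometry.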
# [18] = measured here: cell count channel max response
# [19] = measured here: lipid channel max response
Structure (SMILES),Potency [1],"activity change, negative = inhibition [2]",Potency [3],"activity change, negative = inhibition [4]","activity, negative = inhibition [5]",Potency [6],Potency [7],Potency [8],Potency [9],Potency [10],"activity change, negative = inhibition [11]","max response [11, 18]","max response [11, 19]",Potency [12],Potency [13],Potency [14],Potency [15],Potency [16],outcome [17]
CN1CCN(c2ncncc2-c2ccc(N(C)C)cc2)CC1,> 11.4 µM (inactive),-1.37% (inactive),12.6 µM (active),6.42% (inactive),3.73% (inactive),> 46 µM (inactive),> 46 µM (inactive),inactive,inactive,inactive,2.46% (inactive),19.8%,21.2%,inactive,inactive,inactive,inactive,,
CC(C)=CCC/C(C)=C/CC/C(C)=C/CC/C(C)=C/CC/C(C)=C/CC/C(C)=C/CC/C(C)=C/CC/C(C)=C/CC/C(C)=C/CO,,,,,,,,,,,5.78% (inactive),6.17%,20.4%,,,,,inactive,inactive
COCCn1c(=O)c(CCc2ccccc2)nc2cnc(Oc3ccc(OC)cc3)nc21,> 11.4 µM (inactive),-14.8% (inactive),15.8 µM (active),2.36% (inactive),-17% (inactive),> 9.22 µM (inactive),> 46 µM (inactive),inactive,inactive,inactive,-2.61% (inactive),5.1%,2.19%,inactive,inactive,inactive,inactive,3.16 µM (active),
COc1ccc2c(c1OC)C(=O)OC2C1c2c(cc3c(c2OC)OCO3)CCN1C (stereo not given),,11.6% [at 17.2 µM] (inactive),,-3.27% [at 17.2 µM] (inactive),9.27% [at 17.2 µM] (inactive),> 20.6 µM (inactive),,,,,0.209% (inactive),-33.3%,-33.7%,,,,,,
CCCC1O[C@@H]2C[C@H]3[C@@H]4CCC5=CC(=O)C=C[C@]5(C)C4[C@@H](O)C[C@]3(C)[C@]2(C(=O)CO)O1 (stereo not given in full),,,,,,,,,,,0.423% (inactive),-19.9%,-19.5%,,,,,,
